Test results as given in PubChem BioAssay (NCATS).
Records with an inconclusive call do not appear. The source made the active and inactive calls. The call rests on the fitted dose curve; in most records, active means well fitted curve in the direction sought with a large enough effect; inconclusive means small, poorly fitted or top-dose-only effect, or another doubt; inactive means no such curve, though single readings can be large; an effect the other way counts as inactive or inconclusive.

How the values were obtained:
MCC-13 = assay: qHTS assay to identify novel small-molecules to repurpose for Merkel cell carcinoma treatment (AID 1296009); settings: MCC and control cell lines, CellTiter-Glo viability, 72 h; series mostly up to 46 µM; further: nearly all actives have a fitted effect of over 60% in size
Outline: (§1)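 Cells exposed to NPC (8-point) and MIPE (11-point) compound dilutions for 72 hr at 37 degree celsius; viability read by CellTiter-Glo luminescence, normalized to no-cell and DMSO in-plate controls.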

MCC-26 = assay: as above; settings: MCC and control cell lines, CellTiter-Glo viability, 72 h; series mostly up to 46 µM
Outline: as §1

MKL-1 = assay: as above; settings: MCC and control cell lines, CellTiter-Glo viability, 72 h; series mostly up to 46 µM
Outline: as §1

MKL-2 = assay: as above; settings: MCC and control cell lines, CellTiter-Glo viability, 72 h; series mostly up to 46 µM
Outline: as §1

UISO = assay: as above; settings: MCC and control cell lines, CellTiter-Glo viability, 72 h; series mostly up to 46 µM
Outline: as §1

WaGa = assay: as above; settings: MCC and control cell lines, CellTiter-Glo viability, 72 h; series mostly up to 46 µM
Outline: as §1

C33A = assay: Primary qHTS to identify gynecologic anti-cancer compounds using libraries of approved drugs and bioactive compounds (AID 1345084); settings: Gynecologic cancer cell panel viability, ATPlite luminescence, 48 h; series mostly up to 57.5 µM; further: nearly all actives have a fitted effect of over 55% in size
Outline: (§2)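 Five-point cytotoxicity, 48 h drug exposure at 37 C, 5% CO2, on cells seeded 16 h beforehand. ATP content read by ATPlite luminescence.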

CASKI = assay: as above; settings: Gynecologic cancer cell panel viability, ATPlite luminescence, 48 h; series mostly up to 57.5 µM
Outline: as §2

Es-2 = assay: as above; settings: Gynecologic cancer cell panel viability, ATPlite luminescence, 48 h; series mostly up to 57.5 µM
Outline: as §2

HeLa = assay: as above; settings: Gynecologic cancer cell panel viability, ATPlite luminescence, 48 h; series mostly up to 57.5 µM
Outline: as §2

JEG-3 = assay: as above; settings: Gynecologic cancer cell panel viability, ATPlite luminescence, 48 h; series mostly up to 57.5 µM
Outline: as §2

OV90 = assay: as above; settings: Gynecologic cancer cell panel viability, ATPlite luminescence, 48 h; series mostly up to 57.5 µM
Outline: as §2

PA-1 = assay: as above; settings: Gynecologic cancer cell panel viability, ATPlite luminescence, 48 h; series mostly up to 57.5 µM
Outline: as §2

SKOV3 = assay: as above; settings: Gynecologic cancer cell panel viability, ATPlite luminescence, 48 h; series mostly up to 57.5 µM
Outline: as §2

Tov-21-G = assay: as above; settings: Gynecologic cancer cell panel viability, ATPlite luminescence, 48 h; series mostly up to 57.5 µM
Outline: as §2

Tov112D = assay: as above; settings: Gynecologic cancer cell panel viability, ATPlite luminescence, 48 h; series mostly up to 57.5 µM
Outline: as §2

[1] = Drug repurposing screens with cells derived from glioblastoma tumor samples (AID 1345199); settings: GBM patient neurospheres viability, ATP luminescence, 48 h; further: nearly all actives have a fitted effect of over 40% in size; further: potency means the concentration at half of the fitted maximal effect
Outline: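 Four patient lines of CD133+ GBM neurospheres were screened at several concentrations; hits were retested in those lines plus three slower-growing GBM lines, using 48-hour treatment and ATP-based viability.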

Hek293T = assay: Primary qHTS to identify gynecologic anti-cancer compounds using libraries of approved drugs and bioactive compounds (AID 1345084); settings: Gynecologic cancer cell panel viability, ATPlite luminescence, 48 h, control line for the selectivity index; series mostly up to 57.5 µM; further: nearly all actives have a fitted effect of over 55% in size
Outline: as §2

NIH3T3 = assay: qHTS assay to identify novel small-molecules to repurpose for Merkel cell carcinoma treatment (AID 1296009); settings: MCC and control cell lines, CellTiter-Glo viability, 72 h; at 44.8 µM (top of the series) unless noted; further: nearly all actives have a fitted effect of over 60% in size
Outline: as §1

CAOV3 = assay: Primary qHTS to identify gynecologic anti-cancer compounds using libraries of approved drugs and bioactive compounds (AID 1345084); settings: Gynecologic cancer cell panel viability, ATPlite luminescence, 48 h; series mostly up to 57.5 µM; further: nearly all actives have a fitted effect of over 55% in size
Outline: as §2

[2] = at 45.9 µM (top of the series), tumour line B
[3] = at 45.9 µM (top of the series), tumour line D
[4] = at 46 µM (top of the series), tumour line A
[5] = at 46.1 µM (top of the series), tumour line C
[6] = at 20 µM (top of the series), tumour line C
[7] = at 21.2 µM (top of the series), tumour line B
[8] = at 21.2 µM (top of the series), tumour line D
On the % scale 0 is the no-effect control and ±100 the full control effect.

OC[C@@H](O)[C@@H](O)[C@H](O)[C@H](O)CO
inactive: outcome (MCC-13) | outcome (MCC-26) | outcome (MKL-1) | outcome (MKL-2) | outcome (UISO) | outcome (WaGa) | outcome (C33A) | outcome (CASKI) | outcome (Es-2) | outcome (HeLa) | outcome (JEG-3) | Potency (OV90) | outcome (PA-1) | outcome (SKOV3) | outcome (Tov-21-G) | outcome (Tov112D) | activity, negative = cell killing [1, 2] -7.17% | activity, negative = cell killing [1, 3] -4.25% | activity, negative = cell killing [1, 4] -11.8% | activity, negative = cell killing [1, 5] -0.87%

COc1ccccc1OC(=O)Oc1ccccc1OC
inactive: outcome (MCC-13) | outcome (MCC-26) | outcome (MKL-1) | outcome (MKL-2) | outcome (UISO) | outcome (WaGa) | outcome (C33A) | outcome (CASKI) | outcome (Es-2) | outcome (HeLa) | outcome (Hek293T) | outcome (JEG-3) | Potency (OV90) | outcome (PA-1) | outcome (SKOV3) | outcome (Tov-21-G) | outcome (Tov112D) | activity, negative = cell killing [1, 2] -6.75% | activity, negative = cell killing [1, 3] -3.45% | activity, negative = cell killing [1, 4] -34.8% | activity, negative = cell killing [1, 5] -5.39%

CC(O)CCCCn1c(=O)c2c(ncn2C)n(C)c1=O (stereo not given)
inactive: outcome (MCC-13) | outcome (MCC-26) | outcome (MKL-1) | outcome (MKL-2) | outcome (UISO) | outcome (WaGa) | outcome (C33A) | outcome (CASKI) | outcome (Es-2) | outcome (HeLa) | outcome (Hek293T) | outcome (JEG-3) | Potency (OV90) | outcome (PA-1) | outcome (SKOV3) | outcome (Tov-21-G) | outcome (Tov112D) | activity, negative = cell killing [1, 2] -11.9% | activity, negative = cell killing [1, 3] -16.4% | activity, negative = cell killing [1, 4] -31.9% | activity, negative = cell killing [1, 5] -1.44%

NS(=O)(=O)c1cc(C2(O)NC(=O)c3ccccc32)ccc1Cl (stereo not given)
inactive: outcome (MCC-13) | outcome (MKL-1) | outcome (MKL-2) | outcome (NIH3T3) | outcome (UISO) | outcome (WaGa) | outcome (C33A) | outcome (CAOV3) | outcome (CASKI) | outcome (Es-2) | outcome (HeLa) | outcome (Hek293T) | outcome (JEG-3) | Potency (OV90) | outcome (PA-1) | outcome (SKOV3) | outcome (Tov-21-G) | outcome (Tov112D) | activity, negative = cell killing [1, 6] 3.89% | activity, negative = cell killing [1, 7] 6.28% | activity, negative = cell killing [1, 8] -20.6%

CC(C)=CCC[C@@](C)(O)[C@H]1CC=C(C)CC1
inactive: outcome (MCC-13) | outcome (MCC-26) | outcome (MKL-1) | outcome (MKL-2) | outcome (UISO) | outcome (WaGa) | outcome (C33A) | outcome (CASKI) | outcome (Es-2) | outcome (Hek293T) | outcome (JEG-3) | Potency (OV90) | outcome (PA-1) | outcome (SKOV3) | outcome (Tov-21-G) | outcome (Tov112D) | activity, negative = cell killing [1, 2] -3.12% | activity, negative = cell killing [1, 3] 18.2% | activity, negative = cell killing [1, 5] -10.5%

Cc1cc(NC(=O)C2=C(O)c3ccccc3S(=O)(=O)N2C)no1
inactive: outcome (MCC-13) | outcome (MCC-26) | outcome (MKL-1) | outcome (MKL-2) | outcome (UISO) | outcome (WaGa) | outcome (C33A) | outcome (CASKI) | outcome (Es-2) | outcome (HeLa) | outcome (Hek293T) | outcome (JEG-3) | Potency (OV90) | outcome (PA-1) | outcome (SKOV3) | outcome (Tov-21-G) | outcome (Tov112D) | activity, negative = cell killing [1, 2] -5.07% | activity, negative = cell killing [1, 3] -8.1% | activity, negative = cell killing [1, 5] -15.1%

CO[C@@]1(NC(=O)C(C(=O)O)c2ccc(O)cc2)C(=O)N2C(C(=O)O)=C(CSc3nnnn3C)CO[C@@H]21 (stereo not given in full)
inactive: outcome (MCC-13) | outcome (MCC-26) | outcome (MKL-1) | outcome (MKL-2) | outcome (UISO) | outcome (WaGa) | outcome (C33A) | outcome (CASKI) | outcome (Es-2) | outcome (HeLa) | outcome (Hek293T) | outcome (JEG-3) | Potency (OV90) | outcome (PA-1) | outcome (SKOV3) | outcome (Tov-21-G) | outcome (Tov112D) | activity, negative = cell killing [1, 6] -17.7% | activity, negative = cell killing [1, 7] -0.689% | activity, negative = cell killing [1, 8] -3.96% | activity, negative = cell killing ([1]; at 21.3 µM (top of the series), tumour line A) -23.1%

O=C(O)CCC(=O)O
inactive: outcome (MCC-13) | outcome (MCC-26) | outcome (MKL-1) | outcome (MKL-2) | outcome (UISO) | outcome (WaGa) | outcome (C33A) | outcome (CASKI) | outcome (Es-2) | outcome (HeLa) | outcome (Hek293T) | outcome (JEG-3) | Potency (OV90) | outcome (PA-1) | outcome (SKOV3) | outcome (Tov-21-G) | outcome (Tov112D) | activity, negative = cell killing [1, 2] -11.8% | activity, negative = cell killing [1, 3] -1.31% | activity, negative = cell killing [1, 4] -19% | activity, negative = cell killing [1, 5] 36.7%

Cc1c(Cn2ccnc2)c2ccccc2n1CCC(=O)O
inactive: outcome (MCC-13) | outcome (MCC-26) | outcome (MKL-1) | outcome (MKL-2) | outcome (UISO) | outcome (WaGa) | outcome (C33A) | outcome (CASKI) | outcome (Es-2) | outcome (HeLa) | outcome (Hek293T) | outcome (JEG-3) | Potency (OV90) | outcome (PA-1) | outcome (Tov-21-G) | outcome (Tov112D) | activity, negative = cell killing [1, 2] 1.3% | activity, negative = cell killing [1, 3] -4.06% | activity, negative = cell killing [1, 4] -28% | activity, negative = cell killing [1, 5] -6.27%

Cc1ccc(C(C)C)c(O)c1
inactive: outcome (MCC-13) | outcome (MCC-26) | outcome (MKL-1) | outcome (MKL-2) | outcome (UISO) | outcome (WaGa) | outcome (C33A) | outcome (CASKI) | outcome (Es-2) | outcome (HeLa) | outcome (Hek293T) | outcome (JEG-3) | Potency (OV90) | outcome (PA-1) | outcome (SKOV3) | outcome (Tov-21-G) | outcome (Tov112D) | activity, negative = cell killing [1, 2] -5.11% | activity, negative = cell killing [1, 3] -0.376% | activity, negative = cell killing [1, 4] -10.8% | activity, negative = cell killing [1, 5] 0.583%

C[C@@H]1O[C@@H](OC[C@H]2O[C@@H](Oc3c(-c4ccc(O)c(O)c4)oc4cc(O)cc(O)c4c3=O)[C@H](O)[C@@H](O)[C@@H]2O)[C@H](O)[C@H](O)[C@H]1O
inactive: outcome (MCC-13) | outcome (MCC-26) | outcome (MKL-1) | outcome (MKL-2) | outcome (UISO) | outcome (WaGa) | outcome (C33A) | outcome (CASKI) | outcome (Es-2) | outcome (HeLa) | outcome (Hek293T) | outcome (JEG-3) | Potency (OV90) | outcome (PA-1) | outcome (SKOV3) | outcome (Tov-21-G) | outcome (Tov112D) | activity, negative = cell killing [1, 2] -2.66% | activity, negative = cell killing [1, 3] 3.42% | activity, negative = cell killing [1, 4] -16.5% | activity, negative = cell killing [1, 5] -1.98%

CCCOC(=O)c1ccc(N)cc1
active: Potency ([1]; tumour line C) 25.9 µM
inactive: outcome (MCC-13) | outcome (MCC-26) | outcome (MKL-1) | outcome (MKL-2) | outcome (UISO) | outcome (WaGa) | outcome (C33A) | outcome (CAOV3) | outcome (Es-2) | outcome (HeLa) | outcome (Hek293T) | outcome (JEG-3) | Potency (OV90) | outcome (PA-1) | outcome (SKOV3) | outcome (Tov-21-G) | outcome (Tov112D) | activity, negative = cell killing [1, 3] -16.4%
